A short description of assay [1]: blockers of polyQ-driven CASP3 activation – cell-based (AID 1583). Particulars: polyglutamine-induced caspase-3 activation, cell assay; stronger effect = higher value;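 tested at 10 µM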.
Assay [2] in a line: yeast 75Q aggregation reduction – 75Q-TubU reporter (AID 1593). The conditions noted are these: Yeast 75Q polyglutamine aggregation reporter.
Assay [3] can be described thus: restoration of touch response, mutant HTT neurons – whole organism, C. elegans mechanosensory neurons, N-terminal huntingtin (AID 1599). Particulars: C. elegans polyQ-huntingtin mechanosensory neurons, stronger effect = higher value.
Assay [4] is described as follows: blockers of cytochrome c efflux from mitochondria – biochemical, purified mitochondria (AID 1603).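 Further: mouse liver mitochondria challenged with calcium chloride; signal normalized to the plate average as 100%.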 Particulars: stronger effect = lower value.
Assay [5] is described as follows: polyglutamine aggregate formation blockers (AID 1604). The conditions noted are these: polyglutamine-induced protein aggregation inhibition assay; stronger effect = higher value; tested at 2.5 µM.
A short description of assay [6]: glutamate transport activators, MN-1 cells, MN-1 cell line (AID 1612).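 Further: tested at 1 µM final; 0% = mean of DMSO vehicle wells on each plate; positive means more glutamate uptake than control and negative means less.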 The conditions noted are these: MN-1 motor neuron cells, stronger effect = higher value.
Assay [7] is described as follows: 75Q-TubH aggregate inhibition, S. cerevisiae, yeast (AID 1616). The conditions noted are these: S. cerevisiae 75Q-TubH polyglutamine aggregation suppression; stronger effect = higher value.
A short description of assay [8]: EMT-state selective cytotoxicity in co-culture – imaging, PC-3E GFP, TEM4-18 mCherry, primary screen (AID 1345086).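 On all read-outs here: cells exposed to compound for 72 h before imaging.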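 On red/green cell ratio (normalised): normalised mesenchymal count divided by normalised epithelial count so high means epithelial killing.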 The conditions noted are these: PC-3E GFP / TEM4-18 mCherry co-culture, imaging cell counts, at 1 µM; for red/green cell ratio (normalised): actives lie on both sides.
Assay [9] relates to Aerobactin synthetase IucA (Klebsiella pneumoniae hvKP1). The experiment in a line: IucA enzyme inhibition, primary screen, biochemical, Spectrum library (AID 1346200; call rule not given here;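 further: 100% = wells without compound and 0% = wells lacking enzyme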). The conditions noted are these: malachite green pyrophosphate, A620, at 8 µM, stronger effect = lower value.
Assay [10] can be described thus: P. berghei load reduction in hepatocytes – cell-based, HepG2, luciferase luminescence, HepG2 viability, primary screen (AID 624349; in the data active means parasite load remaining mostly below about 12%, no sharp cut-off; inactive means mostly above about 10%;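 further: 100% = mean of DMSO negative control wells on the same plate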). The conditions noted are these: P. berghei liver stage in HepG2, luciferase luminescence, concentration not given here; parasite load remaining: stronger effect = lower value; viability: measured here: HepG2 viability without parasites.
Assay [11] can be described thus: viability loss with induced miR-34 in A549 – imaging, A549 dox-inducible miR-34, nuclei and caspase counts, primary screen (AID 1347080;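 active means compounds whose cell count with miR-34 switched on is under 0.7 times the count with it off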). Particulars: A549 miR-34 inducible, Hoechst nuclei count, 48 h.
In assay [12] the target is Mitogen-activated protein kinase 7 (Homo sapiens) (UniProt Q13164). Kind of assay: Gal4-ERK5 driven luciferase induction – cell-based, HTS, primary screen (AID 1508626;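 active means luciferase signal above three times the same-plate solvent-only control wells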;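 further: luciferase driven by Gal4-ERK5 fusion binding five Gal4 sites before minimal TATA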). The conditions noted are these: HeLa Gal4-ERK5 transactivation, 18 h, at 5 µM, stronger effect = higher value.
Chain of Mitogen-activated protein kinase 7 (Homo sapiens) (Q13164 whole entry, looked up, the tested form may be a part): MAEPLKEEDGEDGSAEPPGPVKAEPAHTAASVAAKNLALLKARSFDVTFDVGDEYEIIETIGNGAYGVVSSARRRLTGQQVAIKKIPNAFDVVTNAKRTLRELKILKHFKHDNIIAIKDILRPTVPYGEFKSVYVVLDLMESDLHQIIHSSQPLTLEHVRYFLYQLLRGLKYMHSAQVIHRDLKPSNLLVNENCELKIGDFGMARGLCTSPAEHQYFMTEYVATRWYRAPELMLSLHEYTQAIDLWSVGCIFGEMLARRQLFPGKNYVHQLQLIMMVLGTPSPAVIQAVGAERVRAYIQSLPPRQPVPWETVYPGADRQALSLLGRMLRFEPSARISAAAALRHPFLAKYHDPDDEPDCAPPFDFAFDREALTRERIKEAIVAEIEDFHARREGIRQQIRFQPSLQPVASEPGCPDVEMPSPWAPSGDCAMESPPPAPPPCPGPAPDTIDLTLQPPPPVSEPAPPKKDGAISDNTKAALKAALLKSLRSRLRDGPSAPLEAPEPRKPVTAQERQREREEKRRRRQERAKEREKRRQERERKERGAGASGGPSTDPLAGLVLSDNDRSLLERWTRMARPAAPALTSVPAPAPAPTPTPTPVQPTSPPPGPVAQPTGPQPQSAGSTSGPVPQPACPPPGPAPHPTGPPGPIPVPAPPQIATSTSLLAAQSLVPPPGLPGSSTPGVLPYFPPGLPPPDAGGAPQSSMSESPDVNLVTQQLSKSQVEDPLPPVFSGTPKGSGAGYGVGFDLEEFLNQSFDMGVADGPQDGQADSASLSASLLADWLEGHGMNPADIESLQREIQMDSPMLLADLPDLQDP
Assay [13] is described as follows: MELAS cybrid and Rieske KO viability enhancers – cell-based, MELAS cybrids, Rieske KO mouse fibroblasts, CellTiter-Glo, primary screen (AID 1508586;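 active means mean z-score across replicates of 1.96 or higher in either the MELAS or the Rieske mutant cell line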;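 further: z relative to plate mean and SD of compound and empty wells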). Particulars: low glucose.
The nature of assay [14]: galactose survival enhancers in mitochondrial complex I cybrids – cell-based, galactose medium, ATP luminescence, primary screen (AID 1645843;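 active means z-score of at least 1.8 in each of two replicates, scored against plate mean and spread of sample wells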;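 further: positive z means more ATP and so rescue of galactose-driven cybrid death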). The conditions noted are these: complex I mutant cybrid cells, 72 h, stronger effect = higher value.
[15] abbreviates: measured here: epithelial PC-3E GFP cell survival.
[16] abbreviates: measured here: mesenchymal TEM4-18 mCherry cell survival.
[17] abbreviates: measured here: relative caspase fold change +Dox/-Dox.
Setting [18] is: measured here: total cells with miR-34 induction, stronger effect = lower value.
Setting [19] is: measured here: total cells without miR-34 induction.

Several values for one entry are separate records, joined by “and”; a condition that tells them apart may be missing. Equal entries are not always repeated. For some of these results: Measured potencies and affinities stand elsewhere. Activity calls are given as the source filed them.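 How the source made its calls, unless noted: active means compounds killing one labelled cell type while sparing the other, by normalised counts and ratio limits, not self-fluorescent; inactive means the rest.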

Compound `CC(C)=CCCC1(C)C=Cc2c(O)c3c(c(CC=C(C)C)c2O1)OC12C(=CC4CC1C(C)(C)OC2(C/C=C(/C)C(=O)O)C4=O)C3=O` (configuration not stated) came in with an inhibition in [1] of 78.5%. In assay [2], the score was 0.45. The compound also returned a rescue above control in [3] of -1.66. In assay [4], the cytochrome c release ratio came out at 3.17. This compound also returned an inhibition of aggregation in assay [5] of 100%. Also, the glutamate uptake change in [6] was -92.9%. In assay [7], the aggregation suppression score amounted to 0.449. Besides, the red/green cell ratio (normalised) in assay [8] is 1.03 (inactive). Moreover, the normalised cell number in assay [8] (setting [15]) was found to be 1.09; in [8] (setting [16]) it was 1.13. The activity remaining in [9] is 120% (inactive).
As for `COc1cc2c(cc1O)CC1c3c(cc(O)c(OC)c3-2)CCN1C` (configuration not stated), in [10], the parasite load remaining is 73.5% (inactive) and the viability stood at 80.3%. Moreover, the red/green cell ratio (normalised) in assay [8] is 0.97 (inactive). The same compound came in with a normalised cell number in [8] (setting [15]) of 1.11. Further, the normalised cell number in assay [8] (setting [16]) stood at 1.07. In addition, the activity remaining in assay [9] was 119% (inactive).
As to `C=C/C=C\CC1=C[C@@H](OC(=O)[C@@H]2[C@@H](C=C(C)C)C2(C)C)CC1=O`, the red/green cell ratio (normalised) in assay [8] is 0.66 (inactive). The normalised cell number in assay [8] (setting [15]) worked out at 1.35; in assay [8] (setting [16]), 0.89. Further, the results for the fold change in assay [11] (stronger effect = lower value) and in assay [11] (setting [17]) were 0.949 (inactive) and 1.14, respectively. The cell count in [11] (setting [18]) came out at 8080; in assay [11] (setting [19]), 8520.
With `NC1=NC(=O)N2CC12` (configuration not stated), the red/green cell ratio (normalised) in assay [8] was 0.74 (inactive). In addition, the values for the normalised cell number in [8] (setting [15]) and in assay [8] (setting [16]) were 1.2 and 0.88, respectively. The fold change in [11] (stronger effect = lower value) is 0.901 (inactive); in [11] (setting [17]) it was 0.97. Moreover, the cell count in assay [11] (setting [18]) was determined as 8180; in assay [11] (setting [19]) it was 9090.
Regarding `CCCCC[C@H]1C(=O)O[C@H](C)[C@H](NC(=O)c2cccc(NC=O)c2O)C(=O)O[C@@H](C)[C@@H]1OC(=O)CC(C)C`, the inhibition in [1] was found to be 29.9%. In assay [2], this compound registered a score of 0.73. Besides, in assay [3], the rescue above control was -18. Also, the cytochrome c release ratio in assay [4] was found to be 0.26. The compound also returned an inhibition of aggregation in [5] of 7.32%. The glutamate uptake change in assay [6] turned out to be 3.11%. In assay [7], the aggregation suppression score came to 0.0257. The red/green cell ratio (normalised) in [8] is 0.71 (inactive). The normalised cell number in [8] (setting [15]) was determined as 0.78; in assay [8] (setting [16]), 0.55. Further, the activity remaining in assay [9] was 111% (inactive). In addition, the luciferase signal in assay [12] was 60 AU (inactive).
Consider `CC(=O)OCC1=C(C(=O)O)N2C(=O)[C@@H](NC(=O)CCCC(N)C(=O)O)C2SC1` (some centres not stated), for which the inhibition in assay [1] stood at 10.9%. In assay [2], this compound registered a score of 1.28. The cytochrome c release ratio in assay [4] came out at 1.12. Further, the inhibition of aggregation in assay [5] stood at 39.4%. In addition, the glutamate uptake change in assay [6] turned out to be 3.72%. In [7], this compound yielded an aggregation suppression score of 1.03. Also, in assay [10], the parasite load remaining is 94.5% (inactive) and the viability was 67%. For the same compound, the red/green cell ratio (normalised) in assay [8] is 0.94 (inactive). For the same compound, the normalised cell number in assay [8] (setting [15]) came out at 1.04. For the same compound, the normalised cell number in assay [8] (setting [16]) is 0.98. The activity remaining in [9] is 111% (inactive).
Regarding `C#CCN(C)C(C)Cc1ccccc1` (configuration not stated), in assay [10], the parasite load remaining is 54.6% (inactive) and 61.7% (inactive). Also, the viability in [10] was 101% and 170%. The red/green cell ratio (normalised) in [8] was 1.02 (inactive). The values for the normalised cell number in [8] (setting [15]) and in assay [8] (setting [16]) were 1.06 and 1.07, respectively. For the same compound, the fold change in assay [11] (stronger effect = lower value) was 0.923 (inactive) and 0.946 (inactive) and 0.891 (inactive); in assay [11] (setting [17]) it was 2.5 and 4.7 and 1.31. Besides, the cell count in [11] (setting [18]) was 9410 and 12100 and 9880; in [11] (setting [19]), 10200 and 12800 and 11100. Also, the z-score is -0.242 (inactive) in [13] (MELAS cybrid survival, CellTiter-Glo 48 h, stronger effect = higher value); -0.831 in [13] (Rieske KO mouse fibroblast survival, CellTiter-Glo 72 h); 0.995 (inactive) and 0.67 (inactive) in [14].

The values above are taken from PubChem BioAssay.
